In the supplement of paper PMC8699584 one finds cell viability data, which are given here for 40 molecules.

Where “and” joins values, the source holds several entries; their conditions need not be identical. Equal values may be shown once. Where a name gives a salt, the structure may show the parent alone. ± gives the standard deviation of the averaged measurements.

This assay concerns Molm13. Kind of assay: cell viability relative to DMSO control (bortezomib = 0%); higher = less growth inhibition. The note with it: 10 nM; 72 h. In outline:
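Viability was determined with CellTiter-Glo luminescence. Acute myeloid leukemia cells (1000 per well, 50 µL) were exposed for 72 h to 679 approved and investigational compounds at a single 10 nM dose in 384-well plates. Percentages came from per-plate linear regression, setting DMSO-treated wells to 100% and positive-control-treated wells to 0%.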
As a reminder, the cell viability is a read-out of living cells in per cent, often relative to untreated cells. With `NS(=O)(=O)c1ccc(Nc2nc(OCC3CCCCC3)c3[nH]cnc3n2)cc1`, the cell viability worked out at 104 ± 34%.
Next, `Cn1cnc2c(F)c(Nc3ccc(Br)cc3Cl)c(C(=O)NOCCO)cc21` [Selumetinib (AZD6244)]: 106 ± 18%.
Then `CN1CCN(c2ccc(C(=O)Nc3cc(-c4cccc(NS(=O)(=O)c5ccccc5)c4)[nH]n3)cc2)CC1`, with 61.4 ± 18%; and `FC(F)(F)c1ccc(/C=C/c2nc(COc3ccc(CCCCn4ccnn4)cc3)co2)cc1` [Mubritinib (TAK 165)], with 107 ± 9%.
In the case of `COc1ccc(-c2cc(=O)c3c(O)cc(O)cc3o2)cc1O` [Diosmetin], the cell viability amounted to 93.4 ± 11%.
Next, `O=C(O)c1ccc(Nc2ncc3c(n2)-c2ccc(Cl)cc2C(c2c(F)cccc2F)=NC3)cc1`: 107 ± 1.3%; `CCOC(=O)c1c2c3c(cccc3[nH]c1=O)C(=O)c1ccccc1-2`: 124 ± 7.7%; `O=c1cc(-c2ccc(O)cc2)oc2cc(O)cc(O)c12` [Apigenin]: 86.9 ± 19%.
Then `N#CC(=C(/N)Sc1ccccc1N)/C(C#N)=C(/N)Sc1ccccc1N`, with 104 ± 12%; and `O=C(Nc1cc(Cl)cc2c1[nH]c1cnccc12)c1cccnc1`, with 110 ± 1.9%; and `CN1C(=O)C(c2c[nH]c3ccccc23)=C(c2c[nH]c3ccccc23)C1=O` [Bisindolylmaleimide V], with 124 ± 11%.
Regarding `CCn1c(N)c(C(=O)NC)c(=O)c2ccc(C#CC(C)(O)COC)nc21` (stereo not given), the cell viability was 110 ± 4.6%.
For the molecule `CCOC(=O)c1cnc2ccc(-c3cncc(NS(=O)(=O)c4ccccc4)c3)cn12`, the cell viability turned out to be 99.7 ± 8.9%.
Then `CN(C)CCCn1cc(C2=C(c3c[nH]c4ccccc34)C(=O)NC2=O)c2ccccc21` [Bisindolylmaleimide I], with 94.6 ± 15%; and `c1cc(-c2cnn3cc(-c4ccc(N5CCNCC5)cc4)cnc23)c2cccnc2c1`, with 107 ± 1.7%.
Take `O=C(NC[C@H](O)CO)c1ccncc1Nc1ccc(I)cc1F`: the cell viability is 91.6% and 95%.
Then `CN(C)CCN(Cc1ccc(Cl)cc1)c1ccccn1` [Chloropyramine hydrochloride], with 105 ± 27%; and `O=C(Nc1cc(Oc2cc(F)c(NC(=O)C3(C(=O)Nc4ccc(F)cc4)CC3)cc2F)ccn1)C1CC1` [Altiratinib(DCC2701)], with 106 ± 12%.
Then `C[S+]([O-])c1ccc(-c2nc(-c3ccc(F)cc3)c(-c3ccncc3)[nH]2)cc1` (stereo not given), with 104% and 108% and 110%; and `O=C1Nc2ccc(CN3C(=O)CSC3=O)cc2/C1=C/c1cc(CN2CCOCC2)c[nH]1`, with 92.3 ± 7.1%; and `COc1cc2nccc(Oc3ccc(NC(=O)Nc4cc(C)on4)c(Cl)c3)c2cc1OC` [Tivozanib (AV-951)], with 96.3 ± 6.1%.
Turning to `Cc1cccc(/C=N/Nc2cc(N3CCOCC3)n3nc(-c4ccncc4)cc3n2)c1`, the cell viability stood at 95.5 ± 11%.
Regarding `CCCCNc1ncc(-c2ccc(CN3CCOCC3)cn2)c(NC2CCC(O)CC2)n1` (stereo not given), the cell viability was 94.6 ± 6.1%.
Next, `COC(=O)[C@]12CCC(C)(C)C[C@H]1[C@H]1C(=O)C=C3[C@@]4(C)C=C(C#N)C(=O)C(C)(C)[C@@H]4CC[C@@]3(C)[C@]1(C)CC2` [Bardoxolone Methyl]: 102 ± 6.8%; `O=C(O)c1ccc2nc(-c3ccccc3)c(-c3ccccc3)nc2c1`: 98.2 ± 15%; `C=C1C[C@@]2(O)O[C@@]3(C[C@H]2C(C)C)[C@@H](C)CC[C@@H]13` [Curcumol]: 99 ± 9.7%.
As for `Nc1ncnc2c1c(-c1cnc3[nH]ccc3c1)nn2C1CCCC1`, the cell viability worked out at 118 ± 2.6%.
Next, `N#CCNC(=O)c1ccc(-c2ccnc(Nc3ccc(N4CCOCC4)cc3)n2)cc1` [Momelotinib (CYT387)]: 98.5 ± 17%; `Cn1c(=O)n(-c2ccc(C(C)(C)C#N)cc2)c2c3cc(-c4cnc5ccccc5c4)ccc3ncc21`: 107 ± 2.7%; `C[C@H](NC(=O)/C(C#N)=C/c1cccc(Br)n1)c1ccccc1`: 103 ± 0.31%.
Then `CC(C)=CCc1cc2c(cc1O)oc(=O)c1c3ccc(O)cc3oc21` [Psoralidin], with 111 ± 27%.
Then `CC[C@@H]1C(=O)N(C)c2cnc(Nc3ccc(C(=O)NC4CCN(C)CC4)cc3OC)nc2N1C1CCCC1`, with 64.7 ± 9.6%; and `C[C@@H]1CN(C(=O)c2ccc(NC(=O)c3cc(O[C@H](C)c4c(Cl)ccc(F)c4Cl)c(N)nn3)cc2)C[C@H](C)N1` [Ensartinib], with 127 ± 20%.
Regarding `Cc1c(NC(=O)c2ccc(C(C)(C)C)cc2)cccc1-c1cn(C)c(=O)c(Nc2ccc(C(=O)N3CCOCC3)cc2)n1`, the cell viability came to 106 ± 13%.
For the molecule `CN1CCN(c2ccc(Nc3cc(-c4cccc(-n5ccc6cc(C7CC7)cc(F)c6c5=O)c4CO)cn(C)c3=O)nc2)CC1`, the cell viability was 99.6 ± 8.6%.
Next, `COc1cc2c(Oc3ccc4[nH]c(C)cc4c3F)ncnc2cc1OCCCN1CCCC1` [Cediranib (AZD2171)]: 107 ± 23%.
Then `NC(=O)c1ccc(NC(=O)NCc2cccc(C(=O)Nc3ccc4c(c3)CNCC4)c2)cc1`, with 117 ± 25%; and `CNc1nc(-c2ccc3c(N)n[nH]c3c2)cc(N2C[C@@H](C(=O)NC3CCCCC3)CC[C@H]2C)n1`, with 112 ± 2.6%; and `O=c1sn(-c2cccc3ccccc23)c(=O)n1Cc1ccccc1` [Tideglusib], with 116 ± 9.5%.
Then `O=C(NOCC1CC1)c1cc(Br)c(F)c(F)c1Nc1ccc(I)cc1Cl`, with 110 ± 11%.
